# Assay outcomes deposited in PubChem BioAssay by Broad Institute.
# A selection follows.
# aSyn UTR act: Activators working through SNCA 5'UTR binding (MLPCN) | activity score, % (tested at 7.5 µM), hits read low | AID 1814 | 300,000 tested, 7.1% active | alpha-synuclein 5'UTR reporter, activators screen; in the data active means activity score below about -60%
# Active calls of the source: *.
SMILES,aSyn UTR act
CCCOc1ccc(/C=N/Nc2ccccc2[N+](=O)[O-])c(O)c1,62
COc1cc(C=O)ccc1OCc1cccc(Br)c1,-152*
CN1CCN(CCCOc2ccc(-c3ccccc3)cc2)CC1,-63*
N#Cc1c(/N=C/c2cc(Br)cs2)sc2c1CCC2,-190*
O=C(CC(SCCO)c1ccc2c(c1)OCO2)c1ccco1 (configuration not stated),-98*
Oc1ccccc1N=Nc1ccccc1O,58
Cc1ccc(CSc2nnc(-c3ccccn3)n2C)cc1,-93*
O=C(NCCc1ccccc1)c1cnc2ccccc2n1,-99*
Cc1ccc(C(=O)O/N=C(\N)c2cccc([N+](=O)[O-])c2)cc1,-218*
COC(=O)Cn1ncn2c(cc3oc(C)cc32)c1=O,-118*
Clc1cccc(Cl)c1COn1nnc2ccccc21,-149*
COc1ccc(C(=O)Nc2cc(OC)nc(OC)n2)cc1,-125*
COc1cccc(/C=N/Nc2snc(SC)c2C#N)c1O,-157*
CCC(=O)Nc1cccc(NC(=S)NC(=O)c2cccc(C)c2)c1,-172*
O=C(COc1ccccc1)Nc1ccccc1F,-140*
Clc1ccc(-n2nnc(-c3cccnc3Cl)n2)cn1,-130*
COc1ccc(-c2nc3ccccn3c2CN2CCN(c3ccccc3F)CC2)cc1,-76*
CC(C)c1ccc(/C=C/C2=NNC(=O)CC2)cc1,87
Cc1cc2c(cc1C)C(c1cc(Br)ccc1F)CC(=O)N2 (configuration not stated),65
O=C(/C=C/Nc1ccc(Br)cc1F)c1ccco1,57
O=C(Nc1ccc(-c2nc3ncccc3o2)cc1)c1ccc([N+](=O)[O-])o1,100
Cc1ccc(Cl)c2sc(NC(=O)C3=COCCO3)nc12,-79*
C[C@H](NC(=O)[C@@H]1Cc2ccccc2CN1)C(=O)Nc1ccc2c(c1)OCCO2,-65*
CCN(CC)S(=O)(=O)c1ccc(NC(=O)c2ccccn2)cc1,-120*
C/C(=N\OC(=O)c1ccc(F)cc1)c1sc(-c2ccccc2)nc1C,-158*
SMILES,aSyn UTR act
O=[N+]([O-])c1ccccc1N/N=C/c1c[nH]c2ccccc12,-105*
CN1CCN(c2ccc(-c3ccc4ccccc4n3)cc2)CC1,112
c1ccc2c(-c3csc(-c4ccncc4)n3)c[nH]c2c1,-141*
Cc1cccc(NC(=O)c2ccc(Cl)c(S(=O)(=O)N3CCCCC3)c2)n1,-79*
CC(=O)OCCc1c2ccccc2c(CCCN(C)C)c2ccccc12,103
O=C(Nc1nc2ccccc2s1)c1cccc(S(=O)(=O)N2CCc3ccccc32)c1,-64*
CCc1cc2c(=O)n3c(nc2s1)-c1[nH]c2ccc(OC)cc2c1CC3,-103*
COC(=O)N/N=C\C=C\c1ccc2c(c1)OCO2,-134*
N#Cc1ccccc1CSc1nnc(-c2ccncc2)o1,-114*
Cc1ccc(NC(=O)CCc2c(C)nn(-c3ccc(N4CCCCC4)nn3)c2C)cc1F,-85*
Cc1ccc(S(=O)(=O)Nc2ccccc2CNc2ccccn2)cc1,-75*
CCCc1ccc(-c2cc(C(=O)Nc3ccc([N+](=O)[O-])cn3)c3ccccc3n2)cc1,-90*
O=C(/C=C/c1ccc(OCCCF)cc1)N1CCOCC1,-70*
O=C(COc1ccccc1)Nc1cc(Cl)ccc1Cl,-91*
Cc1ccc(S(=O)(=O)[N-]c2nc3ccccc3nc2-n2cc[n+](Cc3ccccc3)c2)cc1,-97*
CCC(CC)NC(=O)c1cc2c(C)nn(Cc3ccccc3Cl)c2s1,71
Cc1ccccc1C(=O)Oc1ccc(-c2csnn2)cc1,-68*
CCC(=O)Nc1nnc(/C=C/c2ccc(OC)cc2)s1,-141*
C=CCN(C(=O)C1=NN(C2CCS(=O)(=O)C2)C(=O)CC1)c1nc(-c2ccc([N+](=O)[O-])cc2)cs1 (configuration not stated),-135*
Cn1c(N)c(C(=O)Nc2cccc(Cl)c2)c(=O)n(C)c1=O,-76*
O=C(Nc1ccccc1)c1ccc(F)cc1F,-108*
Cc1ccc(NC(=O)c2snc3ccc(Cl)cc23)cc1C,-216*
O=C(Nc1ccc(F)c(Cl)c1)N1CCCCCC1,-75*
COc1ccc(Cl)cc1-c1nc(-c2ccc(Br)o2)no1,-123*
N/C(=N\OC(=O)CSc1ccccc1)c1ccc([N+](=O)[O-])cc1,-121*
SMILES,aSyn UTR act
O=C(c1cc2c(=O)n3ccccc3nc2s1)N1CCOCC1,-98*
OC[C@H]1O[C@@H](n2cnc3c(Nc4ccccc4)ncnc32)[C@H](O)[C@@H]1O,-79*
Cc1cc2c(cc1C)NC(CC(=O)NCc1ccccc1)C(=O)N2 (configuration not stated),-77*
Oc1c(N=NC(=S)Nc2ccccc2F)c2ccccc2n1Cc1ccc(Cl)cc1,70
NNc1nc(Nc2ccccc2)nc(Nc2ccccc2)n1,-117*
Cc1cc(C)c(NC(=O)NC(=O)c2cccc(F)c2)c(C)n1,-69*
CC1(C)Cc2c(sc(NC(=O)COc3ccc(Cl)cc3Cl)c2C(N)=O)C(C)(C)N1,62
O=c1[nH]cccc1-c1nc2ccccc2[nH]1,-132*
CC(Cc1cccs1)NC(=O)Nc1ccc([N+](=O)[O-])cc1 (configuration not stated),-75*
O=C(N=C1c2ccccc2CN1c1ccccc1)c1cccc([N+](=O)[O-])c1,-123*
Cc1noc(C(=O)Nc2sc3c(c2C#N)CCC3)c1Cl,-67*
CN(C)c1ccc(/C=N/Nc2cccc(C(=O)O)c2)cc1,77
CN(C)c1ccc(/C=N/n2ncc3ccccc32)cc1,-290*
O=C(Cn1nnc(-c2ccccc2Cl)n1)N1CCCCC1,-98*
CCOC(=O)C1(Cc2ccccc2C)CCCN(C(=O)c2sccc2C)C1 (configuration not stated),-70*
Cn1c(=O)c(C(=O)NCc2ccccc2Cl)c(O)c2ccccc21,-78*
Cc1ccc(N=C2NC(=O)S/C2=C\c2ccco2)cc1,-63*
O=C(NCCc1c[nH]c2ccccc12)c1ccccc1,-107*
CN1CCN(c2nc(-c3cc4ccccc4o3)cs2)CC1,-142*
CCOc1ccc2nc(/N=C/c3c(C)[nH]n(-c4ccccc4)c3=O)sc2c1,-144*
COC(=O)c1c(-c2ccccc2)csc1NC(=O)c1ccco1,-168*
COc1ccccc1OCCn1nnc2ccccc21,-101*
CCCOC(=O)c1ccc(NC(=O)c2ccoc2C)cc1,-154*
CC(C)=CC(=O)Nc1nnc(C(C)C)s1,-119*
O=C(Nc1cccnc1)c1cc2c(s1)-c1ccccc1OC2,-126*
SMILES,aSyn UTR act
COc1ccccc1C(=O)Nc1cc(C)on1,-114*
O=C(Nc1ccc2c(c1)CCC2)Nc1ccc(F)cc1F,-129*
Nc1cc(C(=O)OCC(=O)N2CCCC2)ccc1Cl,-62*
CS(=O)(=O)Nc1ccc(C(=O)NCCC2=CCCCC2)cc1,-109*
Cc1ccccc1-c1noc(-c2ccc(Cl)cc2)n1,-192*
COc1ccc(-c2csc(NC(=O)CSc3n[nH]c(N)n3)n2)cc1,-123*
CN(C)C(=O)COc1ccc2cc(-c3ccccc3)c(=O)oc2c1,-91*
Cc1ccc(C(=O)c2coc3ccc(O)cc23)cc1,-64*
CC1CCC(NC(=O)CCNC(=O)c2ccc(Br)cc2)CC1 (configuration not stated),-71*
COc1ccc(-c2nc3ccc(C)cn3c2NCc2ccc3c(c2)OCO3)cc1,-119*
Cc1nnc(SCC(=O)Nc2nc3c(s2)CC(C)CC3)s1 (configuration not stated),-75*
CCOC(=O)N1CCC(Nc2ncnc3c2cnn3-c2ccc(Cl)cc2)CC1,-133*
Clc1ccc(Cc2noc(-c3cccs3)n2)cc1,-132*
O=C(c1ccc(-c2ccc([N+](=O)[O-])cc2Cl)o1)N1CCOCC1,-135*
COC(=O)c1ccc(Nc2nc3ccc(C)cc3n3cnnc23)cc1,-98*
